Among all 5,500 compounds or so, about 2,000 (36%) were called active. Not shown: some 18% with an inconclusive outcome. Cut-off read from the data, not from the text of the source: active = normalized growth mostly below about 0.91 (no sharp cut-off); inconclusive = no clear call, values can overlap the other calls; inactive = mostly above about 0.92. The list shows a part of the results.
Assay: chemical genetic growth profiling, strain panel (AID 1159580);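 note: tested at 20 µM; growth read once vehicle control cultures reached saturation at 30 °C; 1 = growth at the plate median or of vehicle wells; lower values mean less growth of the strain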
Details: S. cerevisiae deletion strains, growth OD
[1] = locus YBL105C, strain PKC1, stronger effect = lower value
[2] = locus YBR135W, strain CKS1, stronger effect = lower value
[3] = locus YBR136W, strain MEC1, stronger effect = lower value
[4] = locus YBR160W, strain CDC28, stronger effect = lower value
[5] = locus YDL017W, strain CDC7, stronger effect = lower value
[6] = locus YDL028C, strain MPS1, stronger effect = lower value
[7] = locus YDL108W, strain KIN28, stronger effect = lower value
[8] = locus YDL214C, strain PRR2, stronger effect = lower value
[9] = locus YDR052C, strain DBF4, stronger effect = lower value
[10] = locus YDR226W, strain ADK1, stronger effect = lower value
[11] = locus YDR477W, strain SNF1, stronger effect = lower value
[12] = locus YER123W, strain YCK3, stronger effect = lower value
[13] = locus YER133W, strain GLC7, stronger effect = lower value
[14] = locus YFR003C, strain YPI1, stronger effect = lower value
[15] = locus YFR019W, strain FAB1, stronger effect = lower value
[16] = locus YFR028C, strain CDC14, stronger effect = lower value
[17] = locus YGR040W, strain KSS1, stronger effect = lower value
[18] = locus YGR052W, strain FMP48, stronger effect = lower value
[19] = locus YGR092W, strain DBF2, stronger effect = lower value
[20] = locus YHR030C, strain SLT2, stronger effect = lower value
[21] = locus YHR079C, strain IRE1, stronger effect = lower value
[22] = locus YHR082C, strain KSP1, stronger effect = lower value
[23] = locus YHR205W, strain SCH9, stronger effect = lower value
[24] = locus YIL147C, strain SLN1, stronger effect = lower value
[25] = locus YJL095W, strain BCK1, stronger effect = lower value
[26] = locus YJL128C, strain PBS2, stronger effect = lower value
[27] = locus YJL157C, strain FAR1, stronger effect = lower value
[28] = locus YJR016C, strain ILV3, stronger effect = lower value
[29] = locus YJR066W, strain TOR1 (second series), stronger effect = lower value
[30] = locus YJR066W, strain TOR1, stronger effect = lower value
[31] = locus YKL048C, strain ELM1, stronger effect = lower value
[32] = locus YKL067W, strain YNK1, stronger effect = lower value
[33] = locus YKL101W, strain HSL1, stronger effect = lower value
[34] = locus YKL203C, strain TOR2, stronger effect = lower value
[35] = locus YLR113W, strain HOG1, stronger effect = lower value
[36] = locus YLR133W, strain CKI1, stronger effect = lower value
[37] = locus YLR403W, strain SFP1, stronger effect = lower value
[38] = locus YML070W, strain DAK1, stronger effect = lower value
[39] = locus YMR001C, strain CDC5, stronger effect = lower value
[40] = locus YMR205C, strain PFK2 (second series), stronger effect = lower value
[41] = locus YNL006W, strain LST8, stronger effect = lower value
[42] = locus YNL020C, strain ARK1, stronger effect = lower value
[43] = locus YNL161W, strain CBK1, stronger effect = lower value
[44] = locus YNL183C, strain NPR1, stronger effect = lower value
[45] = locus YNL207W, strain RIO2, stronger effect = lower value
[46] = locus YNL222W, strain SSU72, stronger effect = lower value
[47] = locus YNL307C, strain MCK1 (second series), stronger effect = lower value
[48] = locus YOL136C, strain PFK27, stronger effect = lower value
[49] = locus YOR061W, strain CKA2, stronger effect = lower value
[50] = locus YOR119C, strain RIO1, stronger effect = lower value
[51] = locus YOR231W, strain MKK1, stronger effect = lower value
[52] = locus YOR329C, strain SCD5, stronger effect = lower value
[53] = locus YPL031C, strain PHO85, stronger effect = lower value
[54] = locus YPL153C, strain RAD53, stronger effect = lower value
[55] = locus YPL204W, strain HRR25, stronger effect = lower value
[56] = locus YPL209C, strain IPL1, stronger effect = lower value
[57] = locus YPL256C, strain CLN2, stronger effect = lower value
[58] = locus YPR025C, strain CCL1, stronger effect = lower value
[59] = locus YPR106W, strain ISR1, stronger effect = lower value
[60] = locus YPR111W, strain DBF20, stronger effect = lower value
[61] = strain NNK1, stronger effect = lower value
[62] = locus YAR019C, strain CDC15, stronger effect = lower value
[63] = locus YDL101C, strain DUN1, stronger effect = lower value
[64] = locus YDL132W, strain cdc53, stronger effect = lower value
[65] = locus YDR054C, strain cdc34, stronger effect = lower value
[66] = locus YFL009W, strain cdc4, stronger effect = lower value
[67] = locus YFL029C, strain CAK1, stronger effect = lower value
[68] = locus YKL193C, strain SDS22, stronger effect = lower value
[69] = locus YMR277W, strain FCP1, stronger effect = lower value
[70] = locus YOL078W, strain AVO1, stronger effect = lower value
[71] = strain TSCII, stronger effect = lower value

Measured: normalized growth

Oc1c(Br)cc(Br)cc1C=Nc1ccccn1
inactive: [1] 0.969 | [2] 0.965 | [3] 0.967 | [4] 0.965 | [5] 0.958 | [6] 0.96 | [7] 0.978 | [9] 0.968 | [10] 0.989 | [14] 0.952 | [16] 0.984 | [24] 0.965 | [26] 0.937 | [28] 0.974 | [39] 0.962 | [43] 0.968 | [45] 0.965 | [46] 0.96 | [52] 0.963 | [56] 0.967 | [58] 0.968 | [59] 0.962 | [60] 0.953 | [61] 0.947
active: [8] 0.221 | [11] 0.417 | [12] 0.119 | [13] 0.288 | [15] 0.111 | [17] 0.437 | [18] 0.179 | [19] 0.16 | [20] 0.133 | [21] 0.135 | [22] 0.161 | [23] 0.118 | [25] 0.132 | [27] 0.165 | [29] 0.368 | [30] 0.141 | [31] 0.55 | [32] 0.213 | [33] 0.375 | [34] 0.348 | [35] 0.154 | [36] 0.165 | [37] 0.167 | [38] 0.113 | [40] 0.211 | [41] 0.895 | [42] 0.14 | [44] 0.146 | [47] 0.23 | [48] 0.116 | [49] 0.114 | [50] 0.341 | [51] 0.12 | [53] 0.296 | [54] 0.23 | [55] 0.304 | [57] 0.155

Oc1c(Cl)cc(Cl)cc1C=Nc1ccc(Sc2ccccc2)nc1Sc1ccccc1
inactive: [62] 0.938 | [1] 0.958 | [2] 0.954 | [3] 0.954 | [4] 0.954 | [5] 0.956 | [6] 0.922 | [63] 0.97 | [7] 0.945 | [64] 0.95 | [9] 0.968 | [65] 0.95 | [10] 0.956 | [12] 0.7 | [66] 0.945 | [67] 0.943 | [14] 0.955 | [15] 0.916 | [16] 0.942 | [18] 0.616 | [24] 0.939 | [26] 0.913 | [28] 0.961 | [29] 0.771 | [68] 0.945 | [34] 0.748 | [38] 0.727 | [39] 0.943 | [69] 0.929 | [41] 0.942 | [43] 0.957 | [44] 0.606 | [45] 0.962 | [46] 0.938 | [70] 0.955 | [48] 0.693 | [52] 0.948 | [56] 0.951 | [58] 0.95 | [59] 0.956 | [60] 0.941 | [61] 0.965 | [71] 0.95
active: [8] 0.675 | [11] 0.6 | [13] 0.635 | [17] 0.684 | [19] 0.217 | [20] 0.322 | [21] 0.472 | [22] 0.599 | [23] 0.462 | [25] 0.414 | [27] 0.56 | [30] 0.482 | [31] 0.734 | [32] 0.584 | [33] 0.674 | [35] 0.667 | [36] 0.585 | [37] 0.49 | [40] 0.59 | [42] 0.566 | [47] 0.517 | [49] 0.392 | [50] 0.652 | [51] 0.509 | [53] 0.598 | [54] 0.535 | [55] 0.577 | [57] 0.619

Oc1c(Br)cc(Br)cc1C=Nc1ccc(Sc2ccccc2)nc1Sc1ccccc1
active: [8] 0.331 | [11] 0.311 | [12] 0.364 | [13] 0.285 | [17] 0.351 | [18] 0.196 | [19] 0.155 | [20] 0.103 | [21] 0.151 | [22] 0.155 | [23] 0.0625 | [25] 0.14 | [27] 0.208 | [29] 0.591 | [30] 0.162 | [31] 0.483 | [32] 0.24 | [33] 0.353 | [34] 0.388 | [35] 0.383 | [36] 0.226 | [37] 0.134 | [38] 0.406 | [40] 0.248 | [42] 0.174 | [44] 0.236 | [47] 0.222 | [48] 0.43 | [49] 0.142 | [50] 0.313 | [51] 0.196 | [53] 0.29 | [54] 0.249 | [55] 0.311 | [57] 0.314
inactive: [62] 0.92 | [1] 0.945 | [2] 0.926 | [3] 0.945 | [4] 0.936 | [5] 0.948 | [6] 0.917 | [63] 0.969 | [7] 0.926 | [64] 0.931 | [9] 0.955 | [65] 0.927 | [10] 0.932 | [66] 0.927 | [67] 0.937 | [14] 0.94 | [16] 0.924 | [24] 0.931 | [26] 0.904 | [28] 0.953 | [68] 0.93 | [39] 0.922 | [69] 0.904 | [41] 0.941 | [43] 0.945 | [45] 0.953 | [46] 0.915 | [70] 0.928 | [52] 0.951 | [56] 0.949 | [58] 0.935 | [59] 0.945 | [60] 0.915 | [61] 0.945 | [71] 0.928
